# Results: PubChem BioAssay (NCATS)
# Records with an inconclusive call do not appear. A call without a number means that no potency is given here. Active and inactive are the calls of the source. Unless noted, the call rests on the fitted dose curve; in most records, active means well fitted curve in the direction sought with a large enough effect; inconclusive means small, poorly fitted or top-dose-only effect, or another doubt; inactive means no such curve, though single readings can be large; an effect the other way counts as inactive or inconclusive.
# Columns and labels:
# [1] = molecular target: Cytochrome P450 2C9 (Homo sapiens) (UniProt P11712); test: Cytochrome P450 family 2 subfamily C member 9 (CYP2C9) small molecule antagonists: luciferase biochemical (cell-free) qHTS assay (AID 1645842; active means well fitted curve in the direction sought with a large enough effect in the repeat runs; an effect the other way counts as inactive or inconclusive; further: nearly all actives have a fitted effect of over 55% in size; further: potency means the concentration at half of the fitted maximal effect)
# How it was run: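 P450-Glo CYP2C9 system: proluciferin substrate with enzyme in mix containing 0.4% BSA, 10 min at room temperature, then NADPH regeneration solution added and incubated 1 h at 37C. Detection reagent stopped reaction; luminescence read after 20 min as RLU.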
# [2] = Primary redox qHTS assay for identification of artifact compounds. (AID 1845223)
# How it was run: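 Redox-cycling detection via DTT (250 uM final) oxidation coupled to Amplex Red (25 uM)/HRP (250 mU/mL) in HBSS. 15 min preincubation plus 30 min after DTT, room temperature. Ex/Em 525/598 nm; 4-parameter Hill fit against DMSO and 10 uM DA3003.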
# CAOV3 = test: Primary qHTS to identify gynecologic anti-cancer compounds using libraries of approved drugs and bioactive compounds (AID 1345084); conditions: Gynecologic cancer cell panel viability, ATPlite luminescence, 48 h; series mostly up to 57.5 µM; further: nearly all actives have a fitted effect of over 55% in size; further: potency means the concentration at half of the fitted maximal effect
# How it was run: (§1)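 Cell viability after 48 h drug treatment, ATPlite luminescence readout; five doses.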
# SKOV3 = test: as above; conditions: Gynecologic cancer cell panel viability, ATPlite luminescence, 48 h; series mostly up to 57.5 µM
# How it was run: as §1
# [3] = molecular target: Cytochrome P450 2D6 (Homo sapiens) (UniProt P10635); test: Cytochrome P450 family 2 subfamily D member 6 (CYP2D6) small molecule antagonists: luciferase biochemical (cell-free) qHTS assay (AID 1645840; active means well fitted curve in the direction sought with a large enough effect in the repeat runs; an effect the other way counts as inactive or inconclusive; further: nearly all actives have a fitted effect of over 55% in size; further: potency means the concentration at half of the fitted maximal effect)
# How it was run: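 P450-Glo CYP2D6 system: proluciferin substrate converted by enzyme to luciferin, read by luminescence proportional to activity. Enzyme-substrate mix with compound 10 min at room temperature, then NADPH regeneration 1 h before detection reagent.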
# PA-1 = test: Primary qHTS to identify gynecologic anti-cancer compounds using libraries of approved drugs and bioactive compounds (AID 1345084); conditions: Gynecologic cancer cell panel viability, ATPlite luminescence, 48 h; series mostly up to 57.5 µM; further: nearly all actives have a fitted effect of over 55% in size; further: potency means the concentration at half of the fitted maximal effect
# How it was run: as §1
# Tov-21-G = test: as above; conditions: Gynecologic cancer cell panel viability, ATPlite luminescence, 48 h; series mostly up to 57.5 µM
# How it was run: as §1
# [4] = molecular target: Catechol O-methyltransferase (Homo sapiens) (UniProt P21964); test: Confirmatory Screen for Target Class Profiling of Small Molecule Inhibitors of Methyltransferases (AID 1745852); conditions: MTase-Glo luminescence, SAH detection, recombinant enzyme; measured here: COMT max response; stronger effect = lower value
# [5] = molecular target: Guanidinoacetate N-methyltransferase (Homo sapiens) (UniProt Q14353); test: as above; conditions: activity change, negative = inhibition: at 57.3 µM (top of the series) unless noted
# [6] = molecular target: Nicotinamide N-methyltransferase (Homo sapiens) (UniProt P40261); test: as above; conditions: MTase-Glo luminescence, SAH detection, recombinant enzyme; measured here: NNMT max response; stronger effect = lower value
# [7] = molecular target: Phenylethanolamine N-methyltransferase (Homo sapiens) (UniProt P11086); test: as above; conditions: MTase-Glo luminescence, SAH detection, recombinant enzyme; measured here: PNMT max response; stronger effect = lower value
# [8] = P-glycoprotein substrates identified in KB-3-1 adenocarcinoma cell line, qHTS therapeutic library screen (AID 1346986);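 further: potency means the concentration at half of the fitted maximal effect; potency is for cytotoxicity meaning loss of cell viability; nearly all actives have a fitted effect of over 60% in size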
# How it was run: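 72 h cell-killing screen, 500 cells/well, CellTiter-Glo luminescence. Paired lines KB-3-1/KB-8-5-11; P-gp dependence checked by tariquidar co-treatment and HEK-293 MDR-19 versus empty-vector cells.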
# [9] = qHTS to identify inhibitors of the type 1 interferon - major histocompatibility complex class I in skeletal muscle: primary screen against the NCATS Mechanism Interrogation Plate v5.0 (MIPE) Libary (AID 1347411); further: potency means the concentration at half of the fitted maximal effect; nearly all actives have a fitted effect of over 65% in size
# How it was run: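 Luminescence from CRISPR HiBit-tagged endogenous HLA-B in human myoblasts reported MHC class I level after 24 h of IFN-beta (4 ng/ml) plus compound. Compounds ran as 11-point 1:3 series, top 46 uM final.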
# Chain of Cytochrome P450 2D6 (Homo sapiens) (P10635 whole entry, looked up): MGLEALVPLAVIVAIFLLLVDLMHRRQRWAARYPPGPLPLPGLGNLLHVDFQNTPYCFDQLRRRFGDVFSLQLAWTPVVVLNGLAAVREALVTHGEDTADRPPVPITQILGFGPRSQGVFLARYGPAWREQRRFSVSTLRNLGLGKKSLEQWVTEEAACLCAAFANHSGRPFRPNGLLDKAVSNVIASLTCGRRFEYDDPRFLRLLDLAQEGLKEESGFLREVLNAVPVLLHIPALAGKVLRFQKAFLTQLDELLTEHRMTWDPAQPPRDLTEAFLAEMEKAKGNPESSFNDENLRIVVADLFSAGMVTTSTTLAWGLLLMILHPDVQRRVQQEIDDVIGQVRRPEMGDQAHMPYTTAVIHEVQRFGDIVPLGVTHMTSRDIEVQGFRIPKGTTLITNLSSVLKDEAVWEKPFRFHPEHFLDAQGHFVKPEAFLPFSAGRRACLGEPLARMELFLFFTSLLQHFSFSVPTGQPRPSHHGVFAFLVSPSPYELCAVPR
# Chain of Cytochrome P450 2C9 (Homo sapiens) (P11712 whole entry, looked up): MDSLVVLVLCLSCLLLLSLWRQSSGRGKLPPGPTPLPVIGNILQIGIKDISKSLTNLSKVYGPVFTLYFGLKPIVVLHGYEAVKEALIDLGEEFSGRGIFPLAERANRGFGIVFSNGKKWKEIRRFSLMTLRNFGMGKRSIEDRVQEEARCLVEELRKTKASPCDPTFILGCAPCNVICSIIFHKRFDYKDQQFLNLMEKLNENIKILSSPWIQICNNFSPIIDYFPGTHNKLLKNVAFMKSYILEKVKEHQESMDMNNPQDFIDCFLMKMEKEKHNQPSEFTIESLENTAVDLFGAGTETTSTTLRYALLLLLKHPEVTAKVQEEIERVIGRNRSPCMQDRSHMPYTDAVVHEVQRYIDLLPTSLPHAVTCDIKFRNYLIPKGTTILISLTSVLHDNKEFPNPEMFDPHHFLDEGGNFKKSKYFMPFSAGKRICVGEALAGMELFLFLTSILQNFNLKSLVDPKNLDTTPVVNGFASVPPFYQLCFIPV
# Chain of Nicotinamide N-methyltransferase (Homo sapiens) (P40261 whole entry, looked up): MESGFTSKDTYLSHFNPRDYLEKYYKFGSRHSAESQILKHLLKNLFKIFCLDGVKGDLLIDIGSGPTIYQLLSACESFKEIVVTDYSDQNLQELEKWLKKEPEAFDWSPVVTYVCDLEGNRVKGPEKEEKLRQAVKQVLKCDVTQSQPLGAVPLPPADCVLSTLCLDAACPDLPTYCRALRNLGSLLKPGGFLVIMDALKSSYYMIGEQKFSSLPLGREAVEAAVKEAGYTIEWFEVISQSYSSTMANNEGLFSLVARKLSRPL
# Chain of Phenylethanolamine N-methyltransferase (Homo sapiens) (P11086 whole entry, looked up): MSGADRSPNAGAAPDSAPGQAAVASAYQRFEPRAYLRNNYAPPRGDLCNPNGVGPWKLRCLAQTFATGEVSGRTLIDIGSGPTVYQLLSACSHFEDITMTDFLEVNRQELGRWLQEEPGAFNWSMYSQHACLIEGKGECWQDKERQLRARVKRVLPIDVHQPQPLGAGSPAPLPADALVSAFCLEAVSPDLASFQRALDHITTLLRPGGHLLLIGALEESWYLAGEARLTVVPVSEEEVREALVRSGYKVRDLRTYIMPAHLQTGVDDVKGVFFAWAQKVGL
# Chain of Catechol O-methyltransferase (Homo sapiens) (P21964 whole entry, looked up): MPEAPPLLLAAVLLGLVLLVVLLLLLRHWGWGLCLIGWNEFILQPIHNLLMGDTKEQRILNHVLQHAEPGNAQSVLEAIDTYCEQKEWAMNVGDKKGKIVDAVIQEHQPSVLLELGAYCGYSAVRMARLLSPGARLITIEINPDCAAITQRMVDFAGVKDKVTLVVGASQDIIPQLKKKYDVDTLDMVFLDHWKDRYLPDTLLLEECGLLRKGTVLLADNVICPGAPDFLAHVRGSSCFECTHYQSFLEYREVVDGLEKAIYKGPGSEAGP
compound,measurement,setting,value
CCN(CC)Cc1cccc(/C=C/c2nc3ccc(F)cc3c(=O)n2-c2ccccc2Cl)n1,Potency,[1],19 µM (active)
same,Potency,[2],inactive
same,Potency,CAOV3,inactive
same,Potency,SKOV3,20 µM (active)
Cc1nc(C)c2c(n1)N(Cc1ccc(-c3ccccc3-c3nn[nH]n3)cc1)C(=O)CC2,Potency,[3],inactive
same,Potency,[2],inactive
same,Potency,PA-1,inactive
same,Potency,SKOV3,inactive
same,Potency,Tov-21-G,inactive
COc1ccc2c3ccnc4ccc(=O)n(c2c1)c43,Potency,[2],inactive
same,Potency,CAOV3,inactive
same,Potency,PA-1,25.1 µM (active)
C=C(C)C(=O)O[C@H]1[C@H]2C(=C)C(=O)O[C@@H]2C[C@@H](C)[C@@H]2O[C@@H]2C(=O)[C@](C)(O)[C@@H]1OC(C)=O,Potency,[2],inactive
same,Potency,SKOV3,2.51 µM (active)
CCOP(=O)(Cc1ccc(C(=O)Nc2ccc(Br)cc2C#N)cc1)OCC,Potency,CAOV3,inactive
same,Potency,PA-1,inactive
same,Potency,Tov-21-G,inactive
CC[C@]1(O)C[C@H]2CN(CCC3C(=Nc4ccccc43)[C@@](C(=O)OC)(c3cc4c(cc3OC)N(C)[C@H]3[C@@](O)(C(N)=O)[C@H](O)[C@]5(CC)C=CCN6CC[C@]43[C@@H]65)C2)C1 (some centres undefined),Potency,PA-1,0.1 µM (active)
same,Potency,Tov-21-G,316 nM (active)
FC(F)(F)c1ccc(CNc2ccc(Cc3c[nH]c4ncccc34)cn2)cc1,Potency,[1],1.2 µM (active)
same,Potency,[2],inactive
same,Potency,CAOV3,inactive
same,Potency,Tov-21-G,inactive
COc1cc2nc(N3CCN(C)CC3)nc(NC3CCN(Cc4ccccc4)CC3)c2cc1OC,activity,[4],-1.25%
same,"activity change, negative = inhibition",[5],9.72%
same,activity,[6],-9.04%
same,activity,[7],0.903%
NC(=Nc1ccc(CCNCc2cccc(Cl)c2)cc1)c1cccs1,Potency,[3],477 nM (active)
same,Potency,[1],12 µM (active)
same,Potency,PA-1,inactive
same,Potency,Tov-21-G,inactive
N#Cc1cccc(C#N)c1-c1nc2c3ccccc3c3cc(Cl)ccc3c2[nH]1,Potency,CAOV3,inactive
same,Potency,PA-1,inactive
same,Potency,Tov-21-G,inactive
C[C@@H]1CCNC(=O)c2cc3ccc(C(=O)Nc4nc5ccccc5n4CCCN(C)C)cc3n21,Potency,[1],inactive
same,Potency,[2],inactive
same,Potency,CAOV3,25.1 µM (active)
same,Potency,PA-1,inactive
Cc1[nH]c(/C=C2\C(=O)Nc3ccc(F)cc32)c(C)c1C(=O)NC[C@H](O)CN1CCOCC1,Potency,[8],14.6 µM (active)
same,Potency,[3],inactive
same,Potency,[1],inactive
COC(=O)/C=C/C(=O)N(O)CCCCNCc1ccc(COC(=O)Nc2cccc3ccccc23)cc1,Potency,[9],13.1 µM (active)
same,Potency,[2],inactive
same,Potency,Tov-21-G,inactive
